According to PubChem BioAssay (Tox21):
Results filed as inconclusive are left out. A call without a number means that no potency is given here. Some compounds were tested as several samples or in several runs, with calls that do not always agree. Active and inactive are the calls of the source. Calls come from the whole dose curve.

Biological target: 5-hydroxytryptamine receptor 2A (Homo sapiens) (UniProt P28223)
Experiment: 5-hydroxytryptamine receptor 2A (HTR2A) small molecule agonists, cell-based qHTS assay (AID 1963587); note: nearly all actives have a fitted effect of over 30% in size
Details: HTR2A-CHO cells, calcium flux fluorescence, agonist mode; series mostly up to 76.8 µM
Outline: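 CHO cells stably expressing human HTR2A, plated 18 h, loaded with calcium dye 1 h at 37 C. Agonist mode: compounds added and intracellular calcium fluorescence recorded kinetically for 2 min at 1 sec intervals.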

Sequence of 5-hydroxytryptamine receptor 2A (Homo sapiens) (P28223 whole entry, looked up): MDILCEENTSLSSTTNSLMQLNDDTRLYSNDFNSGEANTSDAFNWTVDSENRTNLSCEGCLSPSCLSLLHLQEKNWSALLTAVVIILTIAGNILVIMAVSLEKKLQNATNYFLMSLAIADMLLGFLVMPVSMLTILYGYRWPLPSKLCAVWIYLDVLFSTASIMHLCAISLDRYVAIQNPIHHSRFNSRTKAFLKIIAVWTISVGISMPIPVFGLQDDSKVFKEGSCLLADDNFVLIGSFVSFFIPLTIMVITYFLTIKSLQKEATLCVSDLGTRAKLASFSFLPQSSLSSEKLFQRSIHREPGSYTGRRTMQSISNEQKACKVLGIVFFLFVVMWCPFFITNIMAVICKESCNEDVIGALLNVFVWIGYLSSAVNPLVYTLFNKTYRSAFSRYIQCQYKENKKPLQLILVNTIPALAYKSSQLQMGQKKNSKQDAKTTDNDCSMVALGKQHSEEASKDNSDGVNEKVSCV

| Structure (SMILES) | Potency | activation |
| --- | --- | --- |
| CC(C)=CC(C)(C)C | inactive |  |
| CCCC/C=C/CCCCO | inactive |  |
| C[C@@H]1C[C@H]2O[C@@]3(O[C@@H]2C(C)(C)O)[C@H](O)[C@@]2(C)[C@@H]4CC[C@H]5C(C)(C)[C@@H](O[C@@H]6OC[C@@H](O)[C@H](O)[C@H]6O)CC[C@@]56C[C@@]46CC[C@]2(C)[C@@H]13 | inactive |  |
| CCCCCC(C)OC(=O)COc1ccc(Cl)c2cccnc12 (configuration not stated) | inactive |  |
| Cc1ccccc1N=Nc1ccc(N=Nc2c(O)ccc3ccccc23)c(C)c1 | inactive |  |
| CC1CN(c2ccccc2)NC1=O (configuration not stated) | inactive |  |
| O=C(NCC(O)CO)c1c(I)c(C(=O)NCC(O)CO)c(I)c(N(CCO)C(=O)CO)c1I (configuration not stated) | inactive |  |
| O=[N+]([O-])c1ccc2ncccc2c1 | inactive |  |
| Oc1ccc(C2(c3ccc(O)c(C4CCCCC4)c3)CCCCC2)cc1C1CCCCC1 | inactive |  |
| Cc1cc(-c2ccc(N=Nc3cc(S(=O)(=O)O)c4ccccc4c3N)c(C)c2)ccc1N=Nc1cc(S(=O)(=O)O)c2ccccc2c1N | inactive |  |
| CCN(CC)CC | inactive |  |
| CO | inactive |  |
| O=C(c1ccccc1)c1ccc(O)cc1O | inactive |  |
| COC(=O)/C=C/C(C)=C\C=C\C(C)=C\C=C\C=C(C)\C=C\C=C(C)\C=C\C(=O)O | inactive |  |
| Oc1ccc2ccccc2c1 | inactive |  |
| CCOC(=O)c1ccc(C2CCC(NC[C@H](O)COc3ccc(O)c(NS(C)(=O)=O)c3)CC2)cc1 (some centres not stated) | inactive |  |
| CCOC(=O)[C@@H](C)Oc1ccc(Oc2nc3ccc(Cl)cc3o2)cc1 | inactive |  |
| O=C(O)Cc1cc(I)c(Oc2ccc(O)c(I)c2)c(I)c1 | inactive |  |
| Cn1c(N)nc2nc[nH]c2c1=O | inactive |  |
| Cc1c(Nc2ncccc2C(=O)O)cccc1C(F)(F)F | inactive |  |
| O=C(CS(=O)Cc1ccco1)NC/C=C\COc1cc(CN2CCCCC2)ccn1 (configuration not stated) | inactive |  |
| O=P(c1ccccc1)(c1ccccc1)c1ccccc1 | inactive |  |
| O=S(c1cc(Cl)cc(Cl)c1O)c1cc(Cl)cc(Cl)c1O | inactive |  |
| CN(CCCN1c2ccccc2CCc2ccccc21)CC(=O)c1ccc(Cl)cc1 | inactive |  |
| CC(C(=O)O)c1ccc2c(c1)[nH]c1ccc(Cl)cc12 (configuration not stated) | inactive |  |
| C=C/C=C/C=C/CCCCC |  | -2.6% [at 15.9 µM] (inactive) |
| CCCCCCOC(=O)c1ccccc1 | inactive |  |
| O=C(O)CCCCCCCCCCCBr | inactive |  |
| CC(=O)OCC=C(C)C | inactive |  |
| NC1=NCC2c3ccccc3Cc3ccccc3N12 (configuration not stated) | inactive |  |

Biological target: Muscarinic acetylcholine receptor M1 (Homo sapiens) (UniProt P11229)
Experiment: Cholinergic receptor muscarinic 1 (CHRM1) small molecule antagonists, cell-based qHTS assay (AID 1963588); note: nearly all actives have a fitted effect of over 40% in size; note: potency is the fitted concentration of half-maximal effect
Details: CHRM1-CHO antagonist mode, calcium flux fluorescence; series mostly up to 61.5 µM
Outline: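 CHRM1-CHO calcium-flux assay, antagonist mode. Cells were seeded 18 h, dye-loaded 1 h at 37 C and given compound for 5 min at RT, then acetylcholine was added at 50nM. FDSS fluorescence was read 3 min; 15 concentrations, three runs.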

Sequence of Muscarinic acetylcholine receptor M1 (Homo sapiens) (P11229 whole entry, looked up): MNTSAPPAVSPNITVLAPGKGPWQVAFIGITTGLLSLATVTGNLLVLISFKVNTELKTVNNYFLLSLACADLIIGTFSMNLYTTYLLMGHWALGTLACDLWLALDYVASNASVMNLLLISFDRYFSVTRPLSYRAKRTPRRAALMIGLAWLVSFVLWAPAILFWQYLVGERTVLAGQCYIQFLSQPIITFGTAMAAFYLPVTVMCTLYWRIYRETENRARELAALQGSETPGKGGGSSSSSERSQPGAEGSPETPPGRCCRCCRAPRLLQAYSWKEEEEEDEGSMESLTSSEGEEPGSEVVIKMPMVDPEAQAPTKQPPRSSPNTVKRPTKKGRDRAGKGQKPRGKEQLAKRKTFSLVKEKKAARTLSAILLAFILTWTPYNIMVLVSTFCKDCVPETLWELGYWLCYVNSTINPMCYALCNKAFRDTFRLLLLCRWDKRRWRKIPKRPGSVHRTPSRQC

| Structure (SMILES) | Potency | activity, negative = inhibition |
| --- | --- | --- |
| CCCC/C=C/CCCCO | inactive |  |
| C[C@@H]1C[C@H]2O[C@@]3(O[C@@H]2C(C)(C)O)[C@H](O)[C@@]2(C)[C@@H]4CC[C@H]5C(C)(C)[C@@H](O[C@@H]6OC[C@@H](O)[C@H](O)[C@H]6O)CC[C@@]56C[C@@]46CC[C@]2(C)[C@@H]13 | inactive |  |
| CCCCCC(C)OC(=O)COc1ccc(Cl)c2cccnc12 (configuration not stated) | inactive |  |
| Cc1ccccc1N=Nc1ccc(N=Nc2c(O)ccc3ccccc23)c(C)c1 | inactive |  |
| CC1CN(c2ccccc2)NC1=O (configuration not stated) | inactive |  |
| O=C(NCC(O)CO)c1c(I)c(C(=O)NCC(O)CO)c(I)c(N(CCO)C(=O)CO)c1I (configuration not stated) | inactive |  |
| O=[N+]([O-])c1ccc2ncccc2c1 | inactive |  |
| Oc1ccc(C2(c3ccc(O)c(C4CCCCC4)c3)CCCCC2)cc1C1CCCCC1 | inactive |  |
| Cc1cc(-c2ccc(N=Nc3cc(S(=O)(=O)O)c4ccccc4c3N)c(C)c2)ccc1N=Nc1cc(S(=O)(=O)O)c2ccccc2c1N | 7.52 µM (active) |  |
| CCN(CC)CC | inactive |  |
| O=C(c1ccccc1)c1ccc(O)cc1O | 19.2 µM (active) and inactive |  |
| Oc1ccc2ccccc2c1 | inactive |  |
| CCOC(=O)c1ccc(C2CCC(NC[C@H](O)COc3ccc(O)c(NS(C)(=O)=O)c3)CC2)cc1 (some centres not stated) | 8.69 µM (active) |  |
| CCOC(=O)[C@@H](C)Oc1ccc(Oc2nc3ccc(Cl)cc3o2)cc1 | inactive |  |
| COC(C(=O)O)c1ccccc1 (configuration not stated) | inactive |  |
| Cn1c(N)nc2nc[nH]c2c1=O | inactive |  |
| Cc1c(Nc2ncccc2C(=O)O)cccc1C(F)(F)F | inactive |  |
| O=C(CS(=O)Cc1ccco1)NC/C=C\COc1cc(CN2CCCCC2)ccn1 (configuration not stated) | inactive |  |
| Oc1ccc(N=Nc2ccccc2)cc1 | inactive |  |
| O=S(c1cc(Cl)cc(Cl)c1O)c1cc(Cl)cc(Cl)c1O | inactive |  |
| CC(C(=O)O)c1ccc2c(c1)[nH]c1ccc(Cl)cc12 (configuration not stated) | inactive |  |
| C=C/C=C/C=C/CCCCC |  | 25.8% [at 12.6 µM] (inactive) |
| O=C(O)CCCCCCCCCCCBr | inactive |  |

Biological target: Muscarinic acetylcholine receptor M1 (Homo sapiens) (UniProt P11229)
Experiment: Cholinergic receptor muscarinic 1 (CHRM1) small molecule agonists, cell-based qHTS assay (AID 1963589); note: nearly all actives have a fitted effect of over 35% in size
Details: CHRM1-CHO cells, agonist mode, calcium flux fluorescence; series mostly up to 76.8 µM
Outline: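 Agonist-mode qHTS in CHO cells stably carrying human muscarinic M1. Intracellular calcium is tracked by fluorescence every second after compound transfer; each compound runs at 15 concentrations in three independent runs.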

| Structure (SMILES) | Potency | activation |
| --- | --- | --- |
| CC(C)=CC(C)(C)C | inactive |  |
| CCCC/C=C/CCCCO | inactive |  |
| C[C@@H]1C[C@H]2O[C@@]3(O[C@@H]2C(C)(C)O)[C@H](O)[C@@]2(C)[C@@H]4CC[C@H]5C(C)(C)[C@@H](O[C@@H]6OC[C@@H](O)[C@H](O)[C@H]6O)CC[C@@]56C[C@@]46CC[C@]2(C)[C@@H]13 | inactive |  |
| CCCCCC(C)OC(=O)COc1ccc(Cl)c2cccnc12 (configuration not stated) | inactive |  |
| Cc1ccccc1N=Nc1ccc(N=Nc2c(O)ccc3ccccc23)c(C)c1 | inactive |  |
| CC1CN(c2ccccc2)NC1=O (configuration not stated) | inactive |  |
| O=C(NCC(O)CO)c1c(I)c(C(=O)NCC(O)CO)c(I)c(N(CCO)C(=O)CO)c1I (configuration not stated) | inactive |  |
| Oc1ccc(C2(c3ccc(O)c(C4CCCCC4)c3)CCCCC2)cc1C1CCCCC1 | inactive |  |
| Cc1cc(-c2ccc(N=Nc3cc(S(=O)(=O)O)c4ccccc4c3N)c(C)c2)ccc1N=Nc1cc(S(=O)(=O)O)c2ccccc2c1N | inactive |  |
| CCN(CC)CC | inactive |  |
| CO | inactive |  |
| O=C(c1ccccc1)c1ccc(O)cc1O | inactive |  |
| COC(=O)/C=C/C(C)=C\C=C\C(C)=C\C=C\C=C(C)\C=C\C=C(C)\C=C\C(=O)O | inactive |  |
| Oc1ccc2ccccc2c1 | inactive |  |
| CCOC(=O)c1ccc(C2CCC(NC[C@H](O)COc3ccc(O)c(NS(C)(=O)=O)c3)CC2)cc1 (some centres not stated) | inactive |  |
| CCOC(=O)[C@@H](C)Oc1ccc(Oc2nc3ccc(Cl)cc3o2)cc1 | inactive |  |
| COC(C(=O)O)c1ccccc1 (configuration not stated) | inactive |  |
| O=C(O)Cc1cc(I)c(Oc2ccc(O)c(I)c2)c(I)c1 | inactive |  |
| Cn1c(N)nc2nc[nH]c2c1=O | inactive |  |
| Cc1c(Nc2ncccc2C(=O)O)cccc1C(F)(F)F | inactive |  |
| O=C(CS(=O)Cc1ccco1)NC/C=C\COc1cc(CN2CCCCC2)ccn1 (configuration not stated) | inactive |  |
| Oc1ccc(N=Nc2ccccc2)cc1 | inactive |  |
| O=S(c1cc(Cl)cc(Cl)c1O)c1cc(Cl)cc(Cl)c1O | inactive |  |
| CN(CCCN1c2ccccc2CCc2ccccc21)CC(=O)c1ccc(Cl)cc1 | inactive |  |
| C=C/C=C/C=C/CCCCC |  | 0.27% [at 15.8 µM] (inactive) |
| CCCCCCOC(=O)c1ccccc1 | inactive |  |
| O=C1CCc2ccc(OCCCCN3CCN(c4cccc(Cl)c4Cl)CC3)cc2N1 | inactive |  |
| CC(=O)OCC=C(C)C | inactive |  |
| NC1=NCC2c3ccccc3Cc3ccccc3N12 (configuration not stated) | inactive |  |
